# BioA inh: blocks M. tuberculosis BioA enzyme activity | purified M. tuberculosis BioA enzyme, plate reader | hit rate 0.096% among 360,000 | inhibition, % at 9.99 µM; in the data active = inhibition above about 40%
# Mtb bLac sens: beta-lactam sensitization of Mtb H37Rv; M. tuberculosis H37Rv growth with meropenem, percent inhibition; inhibition, % at 25 µM; hit rate 0.27% among 330,000; AID 434955; call rule not given here;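 note: growth measured after seven days incubation then overnight dye step; 0% = bacteria only wells and 100% = bacteria with antibiotic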
# RN4220 kill: S. aureus RN4220 growth inhibition; hit rate 0.33% among 330,000; AID 1259311; OD600, 16 h; inhibition, % (test concentration not listed); in the data active = inhibition above about 85%;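 note: plate controls were untreated cells for no effect and reference antibiotic for full effect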
# Sa ugtP lethal: compounds lethal to S. aureus RN4220 ugtP deletion mutant; OD600 growth, 16 h; growth inhibition, % (no concentration beside the values); hit rate 0.54% among 330,000; in the data active = growth inhibition above about 68%;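 note: plate controls were untreated wells for no effect and antibiotic for full effect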
# PfHsp40 yeast: restores yeast growth despite PfHsp40 toxicity; S. cerevisiae expressing PfHsp40, growth rescue, ATP luminescence; growth rescue, % at 12.5 µM; AID 504582; hit rate 0.68% among 340,000; in the data active = growth rescue above about 28%, passing the limit was not always enough;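 note: yeast W303a lacking pdr1 and pdr3 grown in galactose medium; growth measured after three days at 30 °C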
# Starred values were filed as active, the others as inactive; ? = inconclusive; nt = not tested or not shown. A selection: hits, their analogues and other compounds. The true share with any hit is near 0.9%.
SMILES,BioA inh,Mtb bLac sens,RN4220 kill,Sa ugtP lethal,PfHsp40 yeast
CC1CCc2c(sc3nc(C4CC4)nc(N4CCN(C(=O)c5ccco5)CC4)c23)C1 (stereo not given),0.0,90.6,-13.9,16.0,160.7*
Nc1nc(NCCO)nc(N2CCCCCC2)c1[N+](=O)[O-],nt,3.7,27.3,18.4,-2.2
COc1ccc(-c2sc3ccccc3c2/C=C/c2ccncc2)cc1,-1.0,98.8,nt,nt,75.4*
CCC1=C(OC(=O)N(CC)CC)N2C(=O)OC(=NCC(=O)OC)[C@]2(Cc2ccccc2)C2C1=CCC1C(=O)N(C)C(=O)C12 (stereo not given in full),nt,nt,4.2,0.3,nt
Cc1ccc(C(=O)O/N=C(\N)c2ccc(Br)cc2)cc1C,-0.9,91.2,2.3,-3.2,-0.5
CCOC(=O)C1C2COc3cc(OC)ccc3C2N2C(=O)N(c3cccc(C)c3)C(=O)[C@]12C (stereo not given in full),nt,nt,1.6,-0.8,nt
COc1ccc(Cl)cc1C(=O)NN=C1CCCC1,nt,-5.8,6.2,13.8,81.5*
CN(C)n1cccc1/C=C(\C#N)S(=O)(=O)c1ccc(Cl)cc1,-0.6,1.8,2.6,3.0,48.9*
COc1cc(C(=O)OC(C)C(=O)NC(=O)NC2CCCCC2)ccc1OC(F)F (stereo not given),-0.2,6.5,52.2,90.9*,1.1
CC(C)NC(=O)Nc1cccc2c1OC(CN(C)C(=O)NC1CCCCC1)C(C)CN(C(C)CO)C2=O (stereo not given),nt,nt,7.3,1.6,nt
Nc1ncnc2c1ncn2C1CC(O)C(COP(=O)(O)O)O1 (stereo not given),nt,nt,11.2,6.1,nt
CCc1nc(N2CCN(C(=O)c3ccco3)CC2)c2c3c(sc2n1)CCCC3,nt,23.1,21.1,6.3,0.4
O=[N+]([O-])c1cc(F)c2cccnc2c1O,1.8,78.5,30.1,22.7,73.5*
CC1=C(C(=O)OC2CCCC2)C(c2coc3ccccc3c2=O)C2=C(CC(C)(C)CC2=O)N1 (stereo not given),2.7,1.9,1.7,6.7,92.9*
CCc1ccc(C(=O)/C=C/c2ccc([N+](=O)[O-])o2)cc1,nt,100.1,23.9,60.1,119.8*
CCOc1ccc2nc(NC(=S)N(C)C)sc2c1,0.9,91.3,-0.7,-1.5,122.3*
Cc1ccc(C(C)NC(=O)c2ccco2)cc1 (stereo not given),-0.4,8.0,6.7,9.5,-1.4
CC1OC(n2cc(F)c(=O)[nH]c2=O)C(O)C1O (stereo not given),nt,nt,76.5,97.3*,nt
O=c1cc(CO)oc(C(Nc2ccccn2)c2ccc(C(F)(F)F)cc2)c1O (stereo not given),0.4,-14.3,4.6,2.7,127.8*
CCC(=O)NC(=S)Nc1ccc(N2CCOCC2)cc1,nt,-1.8,6.7,10.0,0.7
N#Cc1ccc(-c2nc3cc(Cl)ccc3c(=O)n2O)cc1,1.3,?,15.3,-4.0,135.6*
Cc1ccc2[nH]c(=O)c(CN(Cc3ccco3)C(=O)c3cccs3)cc2c1,nt,nt,-11.6,-4.0,nt
CCN1CC2C3C(=O)N(C)C(=O)C3[C@](C)(C1=O)N2C(=O)c1ccc(C(F)(F)F)cc1 (stereo not given in full),nt,nt,3.5,0.7,nt
CCCCn1c(=O)c(C(=O)N/N=C/c2ccc(F)cc2)c(O)c2ccccc21,nt,91.8,nt,nt,nt
CCOC(=O)C1(Cc2cccc(Cl)c2)CCCN(C(=O)c2ccco2)C1 (stereo not given),-1.5,5.7,7.3,3.6,1.2
SMILES,BioA inh,Mtb bLac sens,RN4220 kill,Sa ugtP lethal,PfHsp40 yeast
O=S(=O)(c1c(F)cccc1F)N(CCc1ccc(F)cc1)C[C@@H](O)COCc1ccccc1,-1.3,nt,nt,nt,114.4*
CC[C@@H](C)[C@@H]1CN([C@@H](CN2CCC[C@H]2CN2C(N)=NC[C@H]2CC(C)C)C(C)C)C(=N)N1CCCC1CCCC1,-0.8,92.1,100.3*,100.5*,0.9
Cc1ccc(C(=O)Nc2scc(-c3ccccc3)c2C(=O)O)cc1,4.2,29.6,11.3,-9.3,118.9*
CCN1C(=O)CSC1=NS(=O)(=O)c1ccccc1,nt,nt,5.4,5.0,nt
CCCc1ccc(C(C)NC(=S)NCc2ccc(F)cc2)cc1 (stereo not given),0.0,-1.9,-10.5,-21.4,-1.4
CCC[C@@H](CN1CCC[C@H]1CN1C(N)=NC[C@@H]1Cc1ccccc1)N1C[C@@H]([C@H](C)CC)N(CCCC2CCCC2)C1=N,0.9,100.1,nt,nt,1.0
O=C1CCCN1CCC1CCN(C(=S)Nc2ccc(F)cc2)CC1,1.3,-23.5,2.4,4.4,98.9*
O=c1cc2c(nn1Cc1ccc(Cl)cc1)-c1ccccc1CC2,1.9,2.7,-0.4,-13.6,5.1
COc1ccc([N+](=O)[O-])cc1NC(=O)CCN1CCN(CCO)CC1,45.4*,2.4,3.0,4.9,0.2
CCc1ccc(C(=O)NC(=S)Nc2ccc3c(c2)OCCO3)cc1,-0.2,50.8,15.9,37.2,8.1
